High-throughput results (PubChem)
Rows were chosen to be rich in hits. Some 6.3% of all compounds tested hit in one or more screens of this group.
tim23-1 inh – growth inhibitors of tim23-1 mutant yeast, primary screen, luminescence, uHTS; AID 463212, 2010; actives 1.3% (n = 330,000); S. cerevisiae tim23-1 growth, BacTiter-Glo luminescence, 24 h; inhibition, % at 20 µM;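 active means growth inhibition of the mutant yeast at or above 50%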;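 further: temperature-sensitive mutant grown at 25 °C; plate controls were DMSO-treated mutant yeast for no effect and medium wells lacking yeast for full effect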
Mdm2-MdmX inh – inhibitors of human Mdm2-MdmX association, primary screen, cell-based, luminescence, split luciferase, SaOS-2, uHTS | actives 3% (n = 330,000) | SaOS-2 split-luciferase Mdm2/MdmX complementation | inhibition, % at 8 µM;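 active means inhibition of at least 50% at 8 µM in the primary screen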
MPTP block – mitochondrial permeability transition pore inhibitors, primary screen, biochemical, isolated mouse mitochondria, absorbance; actives 1.4% (n = 360,000); AID 602449, 2012; inhibition, % at 10 µM; Ca2+ swelling absorbance, 30 min;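 active means inhibition of 50% or more, scaled per plate between neutral and stimulator controls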;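 further: 0% = DMSO wells given calcium and 100% = 1 mM EGTA wells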
TIM10 inh – growth inhibitors of isogenic TIM10 control yeast, primary screen, counter-screen for tim10-1 yeast inhibitor project, luminescence, uHTS | AID 463195, 2010 | actives 1.4% (n = 330,000) | S. cerevisiae TIM10 strain growth, BacTiter-Glo luminescence, 24 h | inhibition, % at 10 µM;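 active means inhibition of 40% or more at the single tested concentration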;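 further: wild-type TIM10 isogenic control strain grown at permissive 25 °C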
tim10-1 inh – growth inhibitors of tim10-1 mutant yeast, primary screen, luminescence, uHTS | S. cerevisiae tim10-1 ts strain growth, BacTiter-Glo, 24 h | inhibition, % at 20 µM | actives 2.2% (n = 330,000);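 active means inhibition of at least 40%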;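 further: mutant grown at 25 °C; 0% = DMSO wells with yeast and 100% = wells holding no yeast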
Mdm2-MdmX conf – Mdm2-MdmX complex disruptors, retested hits, confirmation, luminescence, single concentration; Mdm2-MdmX binding, luminescent assay; actives 55% (n = 10,000); shares compounds with Mdm2-MdmX inh; inhibition, % at 8 µM; in the data active means inhibition above about 40%
FLuc counter – full-length luciferase signal inhibition, confirmation, counter-screen for Mdm2/MdmX interaction inhibitor project, cell-based, single concentration, SaOS-2. shares compounds with Mdm2-MdmX inh. AID 504607, 2011. inhibition, % at 8 µM. SaOS-2 full-length luciferase counterscreen, luminescence. actives 77% (n = 6,200);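 active means mean inhibition at 8 µM reaching about 37%, which flags the compound as non-specific, limit read from the data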;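 further: p53-null SaOS-2 cells with luciferase driven by a doxycycline-inducible promoter; compound on cells about two nights before reading with doxycycline added after day one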
Starred values were filed as active, the others as inactive; . = no result given.

SMILES	tim23-1 inh	Mdm2-MdmX inh	MPTP block	TIM10 inh	tim10-1 inh	Mdm2-MdmX conf	FLuc counter
CC(C)(C)c1ccc(CS(=O)(=O)CC2(O)CCN(C(=O)c3cccc(C(F)(F)F)c3)CC2)cc1	-20.1	61.4*	3.9	5.2	6.9	1.4	.
O=C1c2ccc(-c3ccc(F)cc3OCc3ccccc3)cc2S(=O)(=O)c2cccc(C(=O)N3CCCC3)c21	18.8	-5.2	-0.1	3.7	-12.2	.	.
COc1ccc(Cc2nnc(N/N=C/c3ccc(O)cc3O)[nH]c2=O)cc1OC	22.8	56.4*	1.1	12.8	28.4	43.6*	49.6*
O=C(NC(c1ccccc1)c1ccc2ccccc2n1)C1CCN(Cc2ccc(Cl)c(Cl)c2)CC1 (configuration not stated)	.	.	0.3	.	.	.	.
COc1ccccc1/C=C/C(=O)c1ccc(Cl)cc1	26.3	25.0	5.4	33.4	32.1	.	.
COc1cccc(/C=C2/CCC(CN(C)C)C2=O)c1 (configuration not stated)	.	.	-3.1	.	.	.	.
CCC1Oc2ccccc2N(CC(=O)NCCC2=CCCCC2)C1=O (configuration not stated)	26.0	59.6*	3.3	10.1	18.6	9.2	.
CCC(C)c1ccc(NC(=O)CN(C)CC(=O)Nc2cccc(OC)c2)cc1 (configuration not stated)	20.2	-15.4	-0.3	8.0	-2.9	.	.
O=C(Cn1cnc2sc(-c3ccccc3)cc2c1=O)NCCc1ccccc1	-22.1	92.7*	-1.1	-16.8	15.1	35.0	97.6*
CCCCNC(=O)c1nc(C2CCN(S(=O)(=O)c3ccc(Cl)cc3)CC2)oc1-c1ccccc1	.	.	0.0	.	.	.	.
COc1ccc2c(c1)C(=O)O[C@@H](c1ccccc1)C[C@@H](O)C(=O)CC2	.	.	-0.3	.	.	.	.
COc1ccccc1Cn1c(=S)[nH]c2cc(C(=O)N3CCN(c4ccccc4OC)CC3)ccc2c1=O	8.0	60.8*	-0.5	22.2	8.2	42.5*	54.0*
O=C1C2C3CC4C5C3C1C5C1(SCCS1)C42 (configuration not stated)	.	.	-1.6	.	.	.	.
C=CCn1c(C)cc(C(=O)CN2NS(=O)(=O)c3ccccc3C2=O)c1C	15.1	63.8*	-5.4	7.9	13.7	38.1	.
C/C(=N\Nc1ccc(F)cc1)c1ccncc1	10.7	20.8	1.6	-13.4	-21.5	.	.
O=C(N[C@@H](Cc1ccccc1)C(=O)CCl)OCc1ccccc1	45.7	95.8*	-3.9	30.0	-7.9	84.7*	20.2
COC(=O)[C@]12CCCCC=C1N(CCC1=CCCCC1)C(=O)[C@H](CC(=O)N1CCC(c3ccccc3)CC1)C2	.	.	0.2	.	.	.	.
CCN(CC)C(=O)[C@H]1C[C@H](CC(=O)NCC23CC4CC(CC(C4)C2)C3)C(=O)N2CCc3c([nH]c4cc(-c5ccco5)ccc34)[C@]12C	43.8	84.0*	-2.6	12.5	34.2	56.5*	70.7*
O=C(Nc1cc(Cl)ccc1N1CCOCC1)c1ccc(Br)o1	10.4	11.6	-0.2	14.5	17.7	.	.
COc1ccccc1N1CCN(C(=O)COc2ccc(Cl)cc2Br)CC1	12.5	57.1*	-0.6	7.1	10.5	37.9	59.6*
COc1cc(OC)cc(C(=O)Oc2c(CN3CCOCC3)cc(Cl)c3cccnc23)c1	48.1	50.2*	-3.3	20.5	25.1	44.7*	33.8
Cc1nn(C)c(C)c1/C=N/N=C1\CCC2C3CCc4cc(O)ccc4C3CCC12C (configuration not stated)	20.1	57.1*	1.2	-1.9	7.0	20.8	.
O=C(Cc1ccc(-n2cccc2)cc1)NCc1cccs1	-6.1	54.7*	-0.5	-16.3	1.3	46.5*	67.3*
